High-throughput results (PubChem BioAssay)
Hits are enriched below; roughly 1.4% of the tested compounds scored in any of these assays.
ZTA counter: ZTA (EBV) inhibition in EBNA-1 counter-screen; inhibition, % at 11 µM; actives 0.15% (n = 320,000); AID 2234; P03206; ZTA-DNA binding, fluorescence polarization; in the data active means inhibition above about 33%
Target sequence (P03206 whole entry, looked up): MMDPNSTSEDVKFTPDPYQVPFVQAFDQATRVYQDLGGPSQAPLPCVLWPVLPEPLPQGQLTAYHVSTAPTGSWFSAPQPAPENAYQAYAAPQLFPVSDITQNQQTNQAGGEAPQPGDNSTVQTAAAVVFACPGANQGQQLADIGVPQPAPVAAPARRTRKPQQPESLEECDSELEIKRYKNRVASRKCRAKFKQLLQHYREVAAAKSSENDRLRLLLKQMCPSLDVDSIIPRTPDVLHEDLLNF
EBNA-1 inhibitor: blocks EBNA-1 binding to DNA; actives 0.34% (n = 300,000); inhibition, % at 14.8 µM; EBNA-1 DNA binding, fluorescence polarization; in the data active means inhibition above about 28%
LANA-H2A inh: blocks KSHV LANA binding to histone H2A/H2B; Q9QR71; cell-free LANA-H2A/H2B peptide, fluorescence polarization; AID 2629; actives 0.6% (n = 320,000); inhibition, % (no concentration beside the values); in the data active means inhibition mostly above about 10%, no sharp cut-off; inactive means mostly below about 6.7%
LYPLA2 counter: LYPLA2 (human) inhibition in PME1 counter-screen; O95372; recombinant LYPLA2, FP-Rh probe fluorescence polarization; inhibition, % at 5.9 µM; actives 0.38% (n = 320,000);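 active means inhibition above the screen-wide mean plus 3 SD, limit set per campaign, cut at about 26% in these data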
Target sequence (O95372 whole entry, looked up): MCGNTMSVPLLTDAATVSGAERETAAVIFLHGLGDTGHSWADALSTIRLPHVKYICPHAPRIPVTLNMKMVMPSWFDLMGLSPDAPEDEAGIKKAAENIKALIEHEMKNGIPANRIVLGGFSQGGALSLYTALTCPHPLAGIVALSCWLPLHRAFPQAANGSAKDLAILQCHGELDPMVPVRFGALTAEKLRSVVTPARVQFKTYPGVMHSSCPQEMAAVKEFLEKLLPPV
LYPLA1 inh: blocks human lysophospholipase 1, a PME1 counter-screen; O75608; recombinant LYPLA1, FP-Rh probe fluorescence polarization; inhibition, % at 5.9 µM; actives 0.16% (n = 320,000); AID 2174;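 active means inhibition above the mean of all tested compounds plus 3 SD, set per campaign, cut at about 14% in these data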;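 further: inhibitors block serine hydrolase probe labeling of LYPLA1 so polarization falls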
LYPLA2 conf: counter-screen for PME1 inhibitors: confirmation of human LYPLA2 inhibitors | inhibition, % at 5.9 µM | recombinant LYPLA2, FP-Rh probe fluorescence polarization | AID 2232 | actives 72% (n = 1,100) | shares compounds with LYPLA2 counter;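 active means mean inhibition across replicates above the hit cutoff set in the primary screen, cut at about 26% in these data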;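 further: blocked labeling of the enzyme by serine hydrolase FP-Rh probe lowers polarization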
LYPLA2 ABPP: blocks human acyl-protein thioesterase 2 in gel ABPP. actives 30% (n = 150). shares compounds with LYPLA2 counter. AID 652029. inhibition, % at 20 µM. rhLYPLA2 in mouse brain proteome, gel ABPP FP-Rh;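 active means inhibition of LYPLA2 enzyme probe labeling above about 50%, limit read from the data; inactive means inhibition below that limit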;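 further: loss of FP-Rh probe labeling of the LYPLA2 gel band measured as band density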
Numbers stand for hits; n = inactive; x = not tested or not shown.

SMILES	ZTA counter	EBNA-1 inhibitor	LANA-H2A inh	LYPLA2 counter	LYPLA1 inh	LYPLA2 conf	others
Cc1ccc(C(=O)NNC(=O)C2CCN(S(=O)(=O)c3ccc(Cl)cc3)CC2)cc1	n	n	n	n	n	x
O=C(NC(=S)N1CCN(c2ccc(C(F)(F)F)cc2[N+](=O)[O-])CC1)c1cccs1	n	n	n	36	n	30
Cc1ccc(NC(=O)c2cc(-c3ccccc3)nn2-c2ccccc2)cc1	n	n	n	n	n	x
CC(=O)Oc1c(I)cc(I)cc1C(=O)Nc1ccc(Cl)cc1	n	n	n	n	n	x
Cc1ccc(C(CNC(=O)C(=O)Nc2ccc3c(c2)OCCO3)N2CCN(C)CC2)cc1 (stereo unspecified)	n	n	n	44	n	n
COC(=O)Nc1ccc2c(c1)N(C(=O)CCCl)c1ccccc1S2	x	x	n	x	x	x
Cc1ccc(NC(=O)CCC(=O)OCC(=O)c2ccc(Oc3ccc([N+](=O)[O-])cc3)cc2)cc1C	n	n	n	35.9	n	n
COc1cc(/C=C(\C#N)C(=O)NCc2ccccc2)ccc1OCc1ccc(C(=O)O)cc1	n	n	n	41	n	29
O=C(Nc1ccc2c(c1)OCO2)C1CC(=O)N(c2ccc3c(c2)OCCO3)C1 (stereo unspecified)	n	n	n	n	n	x
OC(CN1CCc2ccccc2C1)c1ccccc1 (stereo unspecified)	n	n	n	n	n	x
COc1ccc(NC(=O)c2cc(F)c(F)cc2Cl)cc1Cl	n	n	n	27.5	n	n
O=C(NCC1CCCO1)c1cc(-c2ccc(F)cc2)no1 (stereo unspecified)	n	n	n	n	n	x
Cc1ccc(S(=O)(=O)Nc2cccc(-n3cnnn3)c2)cc1C(=O)O	n	n	n	33.0	n	n
Cc1noc(C)c1NC(=O)N(C)C[C@@H]1Oc2ccc(NC(=O)C3CCCCC3)cc2C(=O)N([C@@H](C)CO)C[C@H]1C	x	x	n	x	x	x
COc1cc([C@H]2OC[C@H]3[C@@H]2CO[C@@H]3c2ccc(O[C@H]3O[C@H](CO)[C@@H](O)[C@H](O)[C@H]3O)c(OC)c2)ccc1O[C@@H]1O[C@H](CO)[C@@H](O)[C@H](O)[C@H]1O	x	x	n	x	x	x
COc1cc(NC(=O)CN2C(=O)CSc3ccc(S(=O)(=O)N4CCCC4)cc32)cc(OC)c1	n	n	n	28	n	n
C[C@H](CO)N1C[C@H](C)[C@@H](CN(C)C(=O)NC2CCCCC2)Oc2ccc(NC(=O)C3CCCCC3)cc2C1=O	x	x	n	x	x	x
CN(c1ccccc1)S(=O)(=O)c1cccc(C(=O)NCc2ccccc2)c1	n	x	n	n	n	x
O=C(COc1ccc([N+](=O)[O-])cc1)N/N=C/c1cc([N+](=O)[O-])ccc1N1CCOCC1	n	n	x	35	n	30
O=C(O)c1ccccc1C(=O)Nc1ccc(Oc2ccccc2)cc1	n	n	n	n	n	x
O=C(NCCNc1ccc([N+](=O)[O-])cc1C(F)(F)F)c1ccccc1F	n	n	n	27.1	n	n
CCCC(=O)c1ccc(N2CCN(C(=O)c3ccc(Br)cc3)CC2)c(F)c1	n	n	n	39	n	70	LYPLA2 ABPP=n
N#C/C(=C\c1ccc(N2CCOCC2)c([N+](=O)[O-])c1)c1nc2ccccc2[nH]1	n	n	n	31	n	53
O=[N+]([O-])c1cnc(Nc2ccc(Cl)cn2)c([N+](=O)[O-])c1	n	n	n	29	n	32
CCOC(=O)N1CCC(NC(=O)c2cc3cc4cc(OC)ccc4nc3o2)CC1	n	n	n	35.0	n	31.5
SMILES	ZTA counter	EBNA-1 inhibitor	LANA-H2A inh	LYPLA2 counter	LYPLA1 inh	LYPLA2 conf	others
COc1ccc(C(=O)Nc2nnc(SCC(=O)NC3CC3)s2)cc1	n	n	n	n	n	x
CC1Cc2cc(S(=O)(=O)N3CCC(C(=O)NCc4ccco4)CC3)ccc2N1C(=O)C1CCC1 (stereo unspecified)	n	n	n	n	n	x
Cc1cc(C)cc(Oc2coc3cc(OC(=O)c4cccs4)ccc3c2=O)c1	n	n	n	29	n	n
CN(CC(=O)O/N=C(\N)c1ccc([N+](=O)[O-])cc1)S(=O)(=O)c1ccc2ccccc2c1	n	n	n	59	n	63	LYPLA2 ABPP=n
CCOc1cc(CN2CCN(c3cccc(C(F)(F)F)c3)CC2)ccc1OC	n	n	n	n	n	x
Cc1ccc(F)cc1NC(=O)N1c2ccccc2NC(=O)CC1C (stereo unspecified)	n	n	n	n	n	x
Cc1cc2[nH]c(=O)c(=O)[nH]c2cc1S(=O)(=O)Nc1cccc(F)c1	n	n	n	n	n	x
Cc1ccc(Oc2ccc3c(c2)C(=O)N(c2ccc(S(=O)(=O)Nc4nccs4)cc2)C3=O)cc1	n	n	n	63	n	54	LYPLA2 ABPP=53
COc1cccc(NC(=O)CN2C(=O)COc3ccc(C)cc32)c1	n	n	n	31	n	29
Cc1ccc(NC2=C(Cl)C(=O)OC2OC(=O)c2ccc(C)cc2)cc1 (stereo unspecified)	n	n	n	30.5	n	37.9
CCNc1nc(OC)nc(N2CCC(Cc3ccccc3)CC2)n1	n	n	n	n	n	x
Cc1ccc(N2C(=O)C3C4C=CC(CC4)C3C2=O)c([N+](=O)[O-])c1 (stereo unspecified)	n	n	n	n	n	x
N/C(=N\OC(=O)CC1CCCCC1)c1ccc(Cl)cc1	n	n	n	n	n	x
CCC(=O)c1ccc(N2CCN(C(=O)c3ccc(Br)cc3)CC2)c(F)c1	n	n	n	30	n	48
CCN(CC)c1ccc2cc(-c3nc4ccccc4n3C)c(=O)oc2c1	n	n	n	n	n	x
COc1cccc(-n2c(SCC(N)=O)nc3c([nH]c4ccccc43)c2=O)c1	n	n	n	174	n	n
O=C(OCC(=O)N1CCN(c2ccccc2)CC1)c1ncc(Cl)c(Cl)c1Cl	n	n	n	n	n	x
CC(C)C(=O)NNC(=O)c1csc(CS(=O)(=O)c2ccc(Cl)cc2)n1	n	n	n	n	n	x
CC(=O)N1c2ccc(S(=O)(=O)NCC3CCC(C(=O)NCc4ccc(C)cc4)CC3)cc2CC1C (stereo unspecified)	n	n	n	28.4	n	28.1
O=C(c1ccc(CNc2c(N3CCOCC3)c(=O)c2=O)cc1)N1CC=C(c2ccccc2)CC1	n	n	n	44	n	41
Cc1ccc(Cl)cc1N1CCN(C(=O)CCCn2c(=O)c3cccn3c3cccnc32)CC1	n	n	n	38	n	34
Cn1c(=O)c2c(ncn2CC(=O)N/N=C/C(Br)=C/c2ccccc2)n(C)c1=O	n	n	n	26.9	n	38.8
COc1ccc(CNC(=O)c2ccc(N3CCC4(CC3)CC(c3ccc(Cl)cc3)=NO4)c(N)c2)cc1	n	n	n	40	n	41
CC(C)(C)C(=O)Nc1ccc(C(=O)Nc2cccc(Oc3ccc(C(=O)O)c(C(=O)O)c3)c2)cc1	n	n	n	30.9	n	n
